Screening data (PubChem BioAssay)
An excerpt weighted towards active compounds, which were near 4.2% of everything screened.
SW480 rereplic: DNA re-replication induction in SW480 cells; SW480 DNA re-replication, Hoechst DNA content imaging, 48 h; Potency, µM (highest dose often 46.1 µM), without a hit: at the top dose re-replication activation, usual class: activators; 340,000 tested, 1.8% active; AID 624297; further: % of control where 0% means no effect; nearly all actives have a fitted effect of over 55% in size
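Readout is total intensity of Hoechst-stained nuclei, excited at 405 nm and collected at 500-530 nm. Compound treatment lasted 48 hr at 37 C in 5% CO2 before staining.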
Mito fusion act: blocks mitochondrial division or promotes mitochondrial fusion; S. cerevisiae fusion-defective mutant growth rescue, CellTiterGlo 48 h; Potency, µM (highest dose often 46.1 µM), for inactives: at the highest dose growth rescue (activation), actives largely listed as activators; 320,000 tested, 0.23% active; further: % of control where 0% means no effect; nearly all actives have a fitted effect of over 45% in size
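Read-out: ATP-based luminescence (CellTiterGlo, 10 min ambient) reporting growth of fusion-defective ts yeast after 48 hours at 37C on glycerol/ethanol YPEG medium in the presence of compound.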
A-T KAP1 phos: potential ataxia-telangiectasia treatment. Potency, µM (top dose mostly 57.5 µM), for the others: top-dose activation, hits mostly activators. AID 485349. 320,000 tested, 0.19% active. F2112 A-T fibroblasts, KAP-1 phosphorylation AlphaLISA; neocarzinostatin DNA damage 30 min before lysis; further: % of control where 0% means no effect; nearly all actives have a fitted effect of over 45% in size
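ATM-like activity read as KAP-1 phosphorylation via AlphaLISA donor/acceptor antibody pairs after lysis and 6 hr at 25C. Cells were ATM-null patient fibroblasts (F2112, hTERT), dosed 60 min, then exposed to the DSB inducer NCS for 30 min.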
a7 integrin act: activates integrin-mediated alleviation for muscular dystrophy; alpha7betagal myoblasts, beta-gal FDG fluorescence, 48 h; Potency, µM (titrated, usually from 38.3 µM), for inactives: at the top dose activation, hits mostly activators; 350,000 tested, 0.064% active;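 further: 100% = response of the positive control SU9516; nearly all actives have a fitted effect of over 60% in size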
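Alpha7betagal+/- myoblasts (passage 13) were plated 16-24 hr, then exposed to compounds (1:260 dilution of DMSO stock) for 48 hours at 37C. After MPER lysis, β-galactosidase reporter activity was read as FDG fluorescence (ex 480/em 540) after 30 minutes.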
MCF10A rereplic: DNA re-replication induction in MCF 10a cells; MCF 10A DNA re-replication, Hoechst nuclear intensity, 48 h; Potency, µM (doses to about 46.1 µM), without a hit: at the highest dose activity, positive = re-replication, usual class: activators; 350,000 tested, 2.9% active; AID 624296; further: % of control where 0% means no effect; nearly all actives have a fitted effect of over 50% in size
* marks the source's active call; other numbers are inactive results; ? = inconclusive; . = not tested or not shown; [ ] = another dose, or the depositor's remark. The call rests on the fitted dose curve; in most records, active means well fitted activation curve with a large enough effect; inconclusive means small, poorly fitted or top-dose-only effect; inactive means no such curve, though single readings can be large or run the other way. Potency means the concentration at half of the fitted maximal effect.

SMILES	SW480 rereplic	Mito fusion act	A-T KAP1 phos	a7 integrin act	MCF10A rereplic
CCCCn1c(-c2ccc(C(C)(C)C)cc2)nc2cc3[nH]c(=O)c(C(C)C)nc3cc21	3.1%	-11.7%	5.8%	13.3%	18.4µM*
COc1ccc([C@]23Cc4cc(OC)c(OC)cc4C(O2)C2=C(CCCC2=O)O3)cc1	.	-1.2%[9.22 µM]	3.3%[11.5 µM]	.	.
CCOC(=O)c1csc(NC(=O)c2cc(OC)c(OC)c(OC)c2)n1	0.231µM*	1.3%	3.5%	15.8%	?
COc1ccc(/C=N/Nc2nc(Nc3ccccc3)nc(N3CCCC3)n2)cc1[N+](=O)[O-]	18.4µM*	-5.2%	-1.0%	-60.5%	?
CCCCNC(=O)CSc1nnc(Cc2ccc(Cl)c(Cl)c2)c(=O)[nH]1	-1.3%	2.1%	-3.4%	1.41µM*	-0.8%
CNC(=O)/C(C#N)=C/c1c(N2CCN(c3ccc(OC)cc3)CC2)nc2c(C)cccn2c1=O	-1.2%	3.8%	-20.0%	-4.3%	20.6µM*
CCn1c(=S)[nH]c2sc3c(c2c1=O)CCCC3	-0.9%	2.4%	6.7%	-25.6%	12.1%
O=c1[nH]c(=O)n(-c2ccccc2)c2c1C(C(F)(F)F)(C(F)(F)F)N=C(CCC1CCCCC1)N2	?	-2.2%	-1.9%	33.1%	16.4µM*
CCCCCCCCCCC(CO)CCCCCCCC (stereo not drawn)	-1.0%	.	.	.	1.1%
CCN(CC(=O)Nc1cc(S(=O)(=O)N2CCCCC2)ccc1C)Cc1ccccc1	-2.4%	-15.5%	7.2%	-38.7%	20.6µM*
COc1ccc(NC(=O)CSc2nnnn2C2CCCC2)cc1S(=O)(=O)N1CCOCC1	.	.	.	20.8%	.
CN1/C(=C/c2cccc[n+]2C)Sc2ccccc21	?	19.7%	-14.6%	-19.0%	9.2µM*
CCN(CC)CCN1c2ccccc2Sc2ccc3ccccc3c21	18.4µM*	-33.5%	7.9%	-40.9%	?
CC(C)COc1ccc(C(=O)Nc2cc(S(=O)(=O)N3CCOCC3)ccc2N2CCCC2)cc1	3.7%	1.7%	1.9%	0.5%	-0.5%
O=C(NCC1CCCO1)C(C(=O)c1ccccc1)n1ccccc1=O (stereo not drawn)	-12.9%	2.1%	27.7%	20.4%	-191.0%[0.0737 µM]
COc1ccc(CCn2c(=N)c(C(=O)NC3CCCC3)cc3c(=O)n4ccccc4nc32)cc1OC	?	1.2%	1.3%	-28.6%	16.4µM*
NC(=O)c1ccccc1NC(=O)CCc1ccccc1	-9.0%	2.2%	1.8%	-2.6%[7.66 µM]	4.4%
COc1cc(CNCc2ccc(C(=O)O)cc2)ccc1OCc1ccc(F)cc1	-21.2%	7.3%	-8.6%	4.47µM*	1.4%
COc1ccc(C=CC(O)CCN2CCC3CCC(C3)C2)cc1 (stereo not drawn)	-5.1%	.	.	-20.9%	?
Cc1cccc(N2CCN(Cc3ccoc3)CC2)c1C	?	0.9%	.	-3.3%	20.6µM*
O=C(Nc1nc2ccccc2s1)c1ccccc1[N+](=O)[O-]	-24.3%	-1.2%	-0.8%	13.1%	0.731µM*
Brc1ccc(CSc2ncnc3nc[nH]c23)cc1	7.3%	12.6µM*	27.6%	-15.1%	-0.5%
COc1cc(C2N(c3ccccc3)CCN2c2ccccc2)ccc1OC(C)=O	-4.9%	-1.8%	-1.7%	6.5%	-1.8%
COc1cc(C(=O)O/N=C2\C=CC(=O)C(C)=C2)cc(OC)c1OC	5.8µM*	-4.0%	-3.1%	-67.1%	?
CCOc1c(Br)cc(C(=O)Nc2cccc(S(=O)(=O)N3CCOCC3)c2)cc1OC	.	.	.	-8.5%	.
SMILES	SW480 rereplic	Mito fusion act	A-T KAP1 phos	a7 integrin act	MCF10A rereplic
C=C(C)Cn1c(SCC(=O)N/N=C/c2ccccc2OCC(=O)O)nnc1-c1ccc(Br)cc1	-6.2%	-4.8%	39.8µM*	29.3%	-0.4%
O=C(/C=C/c1ccccc1)N1CCN(c2c(Cl)cccc2[N+](=O)[O-])CC1	25.8%	?	-5.3%	6.6%	25.9µM*
COc1cc(/C=C2/C(=N)N3C(SC)=NSC3=NC2=O)ccc1OC(=O)c1ccco1	-2.3%	-1.8%	-4.6%	3.98µM*	12.3%
Cc1nn(Cc2ccc(C(=O)NN)cc2)c(C)c1Cl	-1.6%	14.7%	1.2%	-39.0%	1.1%
COc1cc(C(C[N+](=O)[O-])c2c(C)cc3ccccn23)ccc1O (stereo not drawn)	?	18.9%	7.7%	-31.3%	?
COc1ccc(-c2ccc(CN3C(C(C)C)C(=O)N(Cc4cn(Cc5ccco5)nn4)CCS3(=O)=O)cc2)cn1 (stereo not drawn)	.	.	.	8.5%	.
O=C1/C(=C/c2ccc([N+](=O)[O-])cc2)C=C(c2ccccc2)N1c1ccc(O)cc1	?	1.4%	2.6%	10.2%	18.4µM*
O=C(Nc1ccc(F)cc1F)c1ccccc1NC(=O)C1CC=CCC1C(=O)O (stereo not drawn)	-3.7%	2.5%	1.2%	17.7%	8.2%
O=C(COC(=O)c1cccc(OC(F)F)c1)Nc1cc(S(=O)(=O)N2CCCC2)ccc1Cl	.	.	.	0.5%	.
COc1cc(C)c(Cl)cc1S(=O)(=O)n1cnc(C)c1	-3.1%	-2.2%	-1.2%	21.9%	-3.1%
COc1ccc(-n2ncc3c(=O)n(CC(=O)NC(C)C)cnc32)cc1	-4.9%	1.8%	-2.7%	2.6%	0.92µM*
Cc1ccc(-c2cc(C(F)F)n3ncc(C(=O)N4CCc5ccccc54)c3n2)cc1	7.31µM*	2.8%	-3.1%	-28.2%	2.59µM*
Cc1nc2sc(C#N)c(N)c2c2c1CCCC2	-4.3%[9.22 µM]	-4.3%	21.5%	?	-9.7%
COc1cc(C2Nc3ccc4ncccc4c3C3=C2C(=O)CC(C)(C)C3)cc(OC)c1O (stereo not drawn)	?	-3.4%	2.8%	-43.7%	9.4%
Cc1cccc(C(=O)N[C@H](C(=O)Nc2nc(C)cs2)C(C)C)c1	6.2%	1.0%	-3.9%	-9.5%	14.4%
CCCCn1nnc(NC(=S)NC(=O)c2cccs2)n1	18.4µM*	1.9%	4.0%	23.2%	-4.7%
O=C(NC(C(=O)N/N=C/c1c2ccccc2cc2ccccc12)c1n[nH]c(=O)c2ccccc12)c1ccccc1 (stereo not drawn)	8.2µM*	1.7%	5.0%	8.7%	2.06µM*
CN1c2ccc(Cl)cc2C(=O)NC1c1ccc([N+](=O)[O-])s1 (stereo not drawn)	41.8%	-1.2%	10.1%	-29.5%	11.6µM*
COc1ccccc1-c1cc(C(F)(F)F)n2ncc(S(=O)(=O)c3ccccc3)c2n1	23.1µM*	5.7%	0.2%	-34.3%	24.5%
Cc1ccc(C(=O)/C=C\C(=O)c2ccc(C)cc2)cc1	?	-18.6%	?	11.9%	?
CNC(=S)N1N=C(c2ccc(Br)cc2)CC1c1ccc(Br)cc1 (stereo not drawn)	?	3.2%	-3.7%	-20.8%	254.9%[0.0737 µM]
CC(C)(CCC(=S)N1CCOCC1)c1ccccc1	1.1%	.	.	-24.9%	10.5%
O=C(Cn1cccc1C(=O)c1ccccc1)NCCCc1ccccc1	-15.9%	7.0%	5.4%	3.98µM*	-3.6%
COc1ccc(C(=O)O/N=C(\N)c2cccc(C)c2)cc1OC	25.2%	?	2.2%	10µM*	1.3%
